# Measured values from PubChem BioAssay (NCATS).
# Records with an inconclusive call do not appear. Active and inactive are the calls of the source. Calls follow the shape of the dose curve; as a rule, active = well fitted cell-killing curve with a large enough effect; inconclusive = small, poorly fitted or top-dose-only effect; inactive = no such curve, though single readings can be large or run the other way. Residues, ends and D or L forms follow the SMILES beside them. *: point of attachment. Cbz = O=C(OCc1ccccc1)*
# Experiment: qHTS of pediatric cancer cell lines to identify multiple opportunities for drug repurposing: Confirmatory screen for BT-37 cells (AID 1347117); also: nearly all actives have a fitted effect of over 55% in size
# Details: BT-37 pediatric cancer cells, viability; activity change, negative = cytotoxic: at 45.9 µM (top of the series)
# From the text: Drug repurposing or repositioning has been offered as a strategy for drug development in oncology programs. This approach has special potential for childhood cancers and other rare or orphan diseases, where the expected return on new drug development has been a disincentive to pharmaceuticals.
# In this project we exploit the poly-pharmacology of drugs to discover new indications via phenotypic screening of a panel of 19 well-characterized cell lines derived from solid tumors seen in children and adolescents. The goal is to identify approved drugs with previously unrecognized anticancer properties that has the potential to reveal new mechanisms and biological processes involved in carcinogenesis or drug resistance. We employed a titration-based paradigm (quantitative high-throughput screening or qHTS), where all compounds were tested at multiple concentrations for their effect on cell viability. Concentration-response curves (CRCs) were derived directly from the primary screen, and both potency and efficacy values were used to identify compounds with robust bioactivity profiles. We screened the NIH Chemical Genomics Center (NCGC) Pharmaceutical Collection (NPC) and Mechanism Interrogation Plate (MIPE) small molecule collections of approved and investigational compounds against these cell lines; and measured metabolically active cells after 48 hours of compound treatment as a proxy for cell viability.
# Assay Submitter: Nathalia J. Martinez, National Center for Advancing Translational Sciences, National Institutes of Health, Rockville, MD, USA; email: natalia.martinez@nih.gov
# [1] Shen, M et al. Quantitative high-throughput phenotypic screening of pediatric cancer cell lines identifies multiple opportunities for drug repurposing. Oncotarget 2017 Dec 19;9(4):4758-4772. PMID 29435139.
# The cells were obtained from University of North Carolina (UNC), Pediatric Preclinical Testing Program (PPT), and Coriell Institute (CI).
# qHTS cell viability assay:
# Cells were assayed in growth media at a density of 500-1,000 cells/well. Five microliters of cells were dispensed into 1,536-well, white, solid-bottom, TC-treated plates (Greiner Bio One) using a multidrop dispenser and incubated at 37 degrees C, 5% CO2, under a humidified atmosphere for 5 hours. Twenty-three nanoliters of compounds and controls (neutral control DMSO or positive control bortezomib at final concentration of 2.3 µM) were subsequently transferred by Kalypsys pintool. For primary screens, the MIPE collection was tested at 11-point dilutions (final concentrations range from 0.78 nM to 46 µM) and the NPC collection at 8-point dilutions (final concentrations range from 0.59 nM to 46 µM). Compounds tested in follow-up screens were assayed at 11-point dilutions. Cells were incubated for 48 hours, followed by addition of 3 µL of CellTiter-Glo (Promega). After a 15 min incubation at room temperature, samples were analyzed for luminescence intensity using a ViewLux High-throughput CCD imager equipped with clear filters.
# Potency is read from the fitted curve at half-maximal effect.
row,Structure (SMILES),Potency
1,CC(C)C[C@H](NC(=O)CNC(=O)c1cc(Cl)ccc1Cl)B1OC(=O)CC(CC(=O)O)(C(=O)O)O1 (stereo not given in full),522 nM (active)
2,N#Cc1c(NC(=O)c2cccc3ccccc23)sc2c1CCCC2,827 nM (active)
3,CC(C)N1[N]C(=C2C=c3cc(O)ccc3=N2)c2c(N)ncnc21,1310 nM (active)
4,CC(C)C[C@H](NC(=O)[C@@H](NC(=O)c1cccc(-c2ccccc2)n1)[C@@H](C)O)B(O)O,73.7 nM (active)
5,COc1cc(O)c2c(c1)C1OC1C[C@H](O)[C@H](O)C(=O)C=CC[C@H](C)OC2=O (stereo not given in full),14700 nM (active)
6,CCC(C(=O)O)C1CCC(C)C(C(C)C(O)C(C)C(=O)C(CC)C2OC3(C=CC(O)[C@@]4(CC[C@](C)(C5CC[C@@](O)(CC)C(C)O5)O4)O3)C(C)CC2C)O1 (stereo not given in full),inactive
7,NC(=O)Nc1cc(-c2ccc(CN3CCOCC3)cc2)sc1C(N)=O,18500 nM (active)
8,CCCCC(=O)O[C@]1(C(=O)CO)[C@@H](C)C[C@H]2[C@@H]3CCC4=CC(=O)C=C[C@]4(C)[C@@]3(F)[C@@H](O)C[C@@]21C,inactive
9,COc1cccc2c1C(=O)c1c(O)c3c(c(O)c1C2=O)C[C@@](O)(C(C)=O)C[C@H]3O[C@H]1C[C@H](N)[C@H](O)[C@H](C)O1,165 nM (active)
10,CC(=O)O[C@H]1C[C@@H]2CC[C@H]3[C@H]4C[C@H]([N+]5(C)CCCCC5)[C@@H](OC(C)=O)[C@@]4(C)CC[C@@H]3[C@@]2(C)C[C@H]1N1CCCCC1,3290 nM (active)
11,O=C(C=CC=Cc1ccc2c(c1)OCO2)N1CCCCC1,inactive
12,COc1cccc2c1C(=O)c1c(O)c3c(c(O)c1C2=O)C[C@@](O)(C(=O)CO)C[C@@H]3O[C@H]1C[C@H](N)[C@H](OC2CCCCO2)[C@H](C)O1 (stereo not given in full),928 nM (active)
13,Cc1[nH]c(C=C2C(=O)Nc3ccccc32)c(C)c1CCC(=O)O,inactive
14,C=CC(=O)N1CCc2ccc(-n3c(=O)ccc4cnc5ccc(-c6cnn(C)c6)cc5c43)cc21,4650 nM (active)
15,CNC(=O)Nc1ccc(-c2nc(N3CC4CCC(C3)O4)c3cnn(C4CCC5(CC4)OCCO5)c3n2)cc1,104 nM (active)
16,CC(C(C)N1CC(=O)NC(=O)C1)N1CC(=O)NC(=O)C1 (stereo not given),9270 nM (active)
17,C[C@@H](Oc1ccc2[nH]nc(C=Cc3cnn(CCO)c3)c2c1)c1c(Cl)cncc1Cl,18500 nM (active)
18,C=CC(=O)Nc1ccc2ncnc(Nc3ccc(OCc4cccc(F)c4)c(Cl)c3)c2c1,9270 nM (active)
19,Cc1cnc(Nc2ccc(N3CCN(C)CC3)cc2)nc1Nc1cccc(S(=O)(=O)NC(C)(C)C)c1,5850 nM (active)
20,Cn1c(Nc2ccc(C(F)(F)F)cc2)nc2cc(Oc3ccnc(-c4ncc(C(F)(F)F)[nH]4)c3)ccc21,4650 nM (active)

row,Structure (SMILES),Potency
1,Cn1cc(-c2cnn3c(N)c(Br)c([C@H]4CCCNC4)nc23)cn1,3690 nM (active)
2,CC1(C)O[C@@H]2C[C@H]3[C@@H]4CCC5=CC(=O)C=C[C@]5(C)[C@@H]4[C@@H](O)C[C@]3(C)[C@]2(C(=O)CO)O1,inactive
3,O=C1NCCc2[nH]c(-c3ccncc3)cc21,2330 nM (active)
4,C=CC(=O)Nc1cccc(Nc2nc(NC3CCC(N(C)C)CC3)nc3c2ncn3C(C)C)c1 (stereo not given),827 nM (active)
5,CC(=O)N1CCN(c2ccc(OCc3nn(C)c(C)c3-c3cccc4c(CCCOc5cccc6ccccc56)c(C(=O)O)n(Cc5cccnc5)c34)cc2)CC1,inactive
6,COC[C@H](NC(=O)c1cnc(C)s1)C(=O)N[C@@H](COC)C(=O)N[C@@H](Cc1ccccc1)C(=O)[C@@]1(C)CO1,165 nM (active)
7,CC(=O)SCC(Cc1ccccc1)C(=O)NCC(=O)OCc1ccccc1 (stereo not given),inactive
8,O=S(=O)(O)CCSSCCS(=O)(=O)O,inactive
9,CCN(CC)Cc1ccc2cc(COC(=O)Nc3ccc(C(=O)NO)cc3)ccc2c1,inactive
10,CC[C@]12C=CCN3CC[C@@]4(c5cc([C@@]6(C(=O)OC)C[C@H]7C[C@@H](C(C)(F)F)CN(Cc8c6[nH]c6ccccc86)C7)c(OC)cc5N(C)[C@H]4[C@@](O)(C(=O)OC)[C@H]1OC(C)=O)[C@@H]32,inactive
11,CC(=O)ON=C1C(c2c(O)[nH]c3cc(Br)ccc23)=Nc2ccccc21,16500 nM (active)
12,CC(=O)NCC(=O)N1[C@H]2CC[C@H]1c1cc(Nc3ncc(C(F)(F)F)c(NC4CCC4)n3)ccc12,11700 nM (active)
13,CS(=O)(=O)N1CCc2c(-c3cnc(N)nc3)nc(N3CCOCC3)nc21,5850 nM (active)
14,COc1cccc2c1C(=O)c1c(O)c3c(c(O)c1C2=O)C[C@@](O)(C(=O)CO)C[C@@H]3O[C@H]1C[C@H](N)[C@@H](O)[C@H](C)O1,117 nM (active)
15,CC(C)C[C@@H](C=O)NC(=O)[C@H](CC(C)C)NC(=O)[C@H](CC(C)C)NC(=O)OCc1ccccc1 (Cbz-Leu-Leu-Leu-aldehyde),585 nM (active)
16,Oc1ccc(-c2ccc(-c3cc(Nc4cccc(CNC5CC5)c4)n[nH]3)cc2)c(O)c1,6570 nM (active)
17,N#CNC(=NCCCCCCOc1ccc(Cl)cc1)Nc1ccncc1,18.5 nM (active)
18,NS(=O)(=O)OC[C@@H]1C[C@@H](n2ccc3c(N[C@H]4CCc5ccccc54)ncnc32)C[C@H]1O,inactive
19,C[C@H](NCc1ccc2c(c1)nc(NC(=O)c1ccc(-c3cn[nH]c3)s1)n2CCc1ccccc1)C(C)(C)C,928 nM (active)
20,COc1cc(C[C@@H](CO)[C@H](CO)Cc2ccc(O)c(OC)c2)ccc1O,inactive
